According to PubChem BioAssay (EPA / NIEHS):
Results filed as inconclusive are left out. Calls of active or inactive are those of the source. How the source made its calls: active means hit-call score of the fitted dose curve at least 0.9, where 1 is the maximum; inconclusive means response in the unintended direction; inactive means score below 0.9.

target: Agonist Androgen Response Element (ARE), AR (gene 367) (UniProt P10275); assay: OT_AR_ARELUC_AG_1440: Odyssey Thera (OT) 24-hour CHO-K1 Luciferase Assay for Agonist Androgen Response Element (ARE) (AID 2283379)
Sequence (P10275 whole entry, looked up): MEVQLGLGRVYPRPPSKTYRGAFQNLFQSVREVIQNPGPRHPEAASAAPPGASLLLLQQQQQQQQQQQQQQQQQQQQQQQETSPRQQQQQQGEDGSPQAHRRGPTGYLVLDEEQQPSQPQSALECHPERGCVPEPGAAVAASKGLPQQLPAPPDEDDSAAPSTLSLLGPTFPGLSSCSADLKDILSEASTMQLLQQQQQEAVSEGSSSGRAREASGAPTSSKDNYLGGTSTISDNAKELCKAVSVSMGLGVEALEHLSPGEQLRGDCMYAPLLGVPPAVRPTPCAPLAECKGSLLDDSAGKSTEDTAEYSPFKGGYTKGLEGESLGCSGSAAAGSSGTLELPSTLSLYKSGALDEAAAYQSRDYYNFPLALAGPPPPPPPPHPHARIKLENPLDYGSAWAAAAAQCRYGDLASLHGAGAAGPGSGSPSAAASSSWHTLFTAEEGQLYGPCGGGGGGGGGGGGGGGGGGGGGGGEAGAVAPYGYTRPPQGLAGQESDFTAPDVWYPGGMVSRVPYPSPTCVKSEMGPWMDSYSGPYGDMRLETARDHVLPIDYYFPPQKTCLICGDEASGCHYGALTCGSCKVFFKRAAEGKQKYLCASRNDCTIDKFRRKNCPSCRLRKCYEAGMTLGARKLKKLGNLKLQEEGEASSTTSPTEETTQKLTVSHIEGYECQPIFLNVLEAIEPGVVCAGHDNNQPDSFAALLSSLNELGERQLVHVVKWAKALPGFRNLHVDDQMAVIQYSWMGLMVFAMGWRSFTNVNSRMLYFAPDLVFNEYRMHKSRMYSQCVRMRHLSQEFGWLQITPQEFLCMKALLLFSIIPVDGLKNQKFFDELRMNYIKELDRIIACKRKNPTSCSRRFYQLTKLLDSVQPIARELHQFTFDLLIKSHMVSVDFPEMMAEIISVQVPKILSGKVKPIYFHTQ
Procedure, shortened: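 Seed CHO-K1 cells; dose compounds for 24 h; add D-luciferin plus ATP in PBS; read luminescence. Signal increase relative to vehicle defines agonist activity, with at least 3 replicate wells per sample.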

`CC(C)(C)N(NC(=O)c1ccc(Cl)cc1)C(=O)c1ccccc1` was tested. Which outcome did it give?
Its outcome is “inactive”.

`CO/N=C(/C(=O)OC)c1ccccc1COc1ccccc1C` was tested. Which outcome did it give?
Its outcome is “inactive”.

With `CCN(CC)c1ccccc1` as the compound, how does the outcome read?
Its outcome is “inactive”.

`CCCCC(CC)COP(=O)(Oc1ccccc1)Oc1ccccc1` (stereo unspecified) was tested. Which outcome did it give?
Its outcome is “inactive”.

For `O=P(OCC(Br)CBr)(OCC(Br)CBr)OCC(Br)CBr` (stereo unspecified), which outcome is on record?
The outcome was “inactive”.

How did the outcome turn out when `c1cc2c3c(cccc3c1)CC2` was run?
The outcome was “inactive”.

How did the outcome turn out when `[N-]=[N+]=[N-]` was run?
Its outcome is “inactive”.

target: Estrogen receptor beta (Homo sapiens) (UniProt Q92731); assay: OT_ER_ERbERb_1440: Odyssey Thera (OT) 24-hour HEK293T Protein-Complementation Assay for Estrogen Receptor-beta/-beta Homodimer (AID 2283380);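 further: fluorescence gain from ER beta LBD homodimer complementation read by laser scanning cytometry; scored as signal increase over DMSO baseline for both agonists and antagonists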
Sequence (Q92731 whole entry, looked up, the tested form may be a part): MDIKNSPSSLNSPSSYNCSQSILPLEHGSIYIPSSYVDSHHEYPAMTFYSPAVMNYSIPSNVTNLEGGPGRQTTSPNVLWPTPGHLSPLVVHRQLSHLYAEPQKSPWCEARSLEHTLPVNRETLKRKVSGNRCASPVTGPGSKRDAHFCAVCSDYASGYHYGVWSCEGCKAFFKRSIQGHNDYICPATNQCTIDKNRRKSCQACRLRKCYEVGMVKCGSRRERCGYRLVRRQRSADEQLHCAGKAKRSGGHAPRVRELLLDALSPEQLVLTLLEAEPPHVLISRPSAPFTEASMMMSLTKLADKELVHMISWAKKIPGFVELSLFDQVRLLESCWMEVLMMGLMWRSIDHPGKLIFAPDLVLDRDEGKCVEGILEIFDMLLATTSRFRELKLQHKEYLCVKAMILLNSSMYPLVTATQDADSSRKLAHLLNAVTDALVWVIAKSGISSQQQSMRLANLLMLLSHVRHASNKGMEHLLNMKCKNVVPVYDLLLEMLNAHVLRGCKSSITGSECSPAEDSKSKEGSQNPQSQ
Procedure, shortened: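 HEK293T cells stably expressing human ER-beta LBD (aa 310-547) PCA homodimer pair, dosed 24 h; formaldehyde-fixed, Draq5-stained. Readout: increase in nuclear (agonist) or nuclear plus cytoplasmic (antagonist) fluorescence intensity versus DMSO, gain-of-signal fitting.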

Which outcome does the source give for `Nc1cc2c3c(c1)C(c1ccccc1)=N[C@@H](NC(=O)c1cccnc1)C(=O)N3CC2` here?
Its outcome is “inactive”.

Which outcome does the source give for `Cc1ccc([N+](=O)[O-])cc1C` here?
The outcome was “inactive”.

For `O=P1(N(CCCl)CCCl)NCCCO1` (stereo unspecified), which outcome is on record?
The outcome was “inactive”.

Which outcome does the source give for `CC(C)(C)N(NC(=O)c1ccc(Cl)cc1)C(=O)c1ccccc1` here?
Its outcome is “inactive”.

With `O=[N+]([O-])c1ccccc1` as the compound, how does the outcome read?
Its outcome is “inactive”.

`O=C(O)CF` was tested. Which outcome did it give?
The outcome was “inactive”.

With `CCCCc1ccccc1` as the compound, how does the outcome read?
Its outcome is “inactive”.

Which outcome does the source give for `COCCOCCO` here?
Its outcome is “inactive”.

Which outcome does the source give for `COC(N)=O` here?
Its outcome is “inactive”.

For `CCN(CC)c1ccccc1`, which outcome is on record?
Its outcome is “inactive”.

Which outcome does the source give for `O=C(O)C1C(C(=O)O)C2(Cl)C(Cl)=C(Cl)C1(Cl)C2(Cl)Cl` (stereo unspecified) here?
The outcome was “inactive”.

`CCCCC(CC)COP(=O)(Oc1ccccc1)Oc1ccccc1` (stereo unspecified) was tested. Which outcome did it give?
Its outcome is “inactive”.

How did the outcome turn out when `CC(Cc1ccc(OCC(=O)O)cc1)NCC(O)c1csc(C(F)(F)F)n1` (stereo unspecified) was run?
Its outcome is “inactive”.

Which AC50 does the source give for `CCCCc1ccc(O)cc1` here?
Its AC50 is 19.6 µM (active).

`CCCCOCCOP(=O)(OCCOCCCC)OCCOCCCC` was tested. Which outcome did it give?
Its outcome is “inactive”.

How did the outcome turn out when `CCCCC(CC)COC(=O)c1c(Br)c(Br)c(Br)c(Br)c1C(=O)OCC(CC)CCCC` (stereo unspecified) was run?
Its outcome is “inactive”.

For `CCCCN(CCCC)N=O`, which outcome is on record?
The outcome was “inactive”.

How did the outcome turn out when `CC(Cl)(Cl)C(=O)O` was run?
The outcome was “inactive”.

For `Cc1ccc(O)cc1C`, which outcome is on record?
Its outcome is “inactive”.

Which outcome does the source give for `O=P(OCC(Br)CBr)(OCC(Br)CBr)OCC(Br)CBr` (stereo unspecified) here?
Its outcome is “inactive”.

Which outcome does the source give for `CCOc1ccc(C(C)(C)COCc2cccc(Oc3ccccc3)c2)cc1` here?
The outcome was “inactive”.

How did the outcome turn out when `FC(F)(F)c1ccc(Cl)cc1` was run?
Its outcome is “inactive”.

With `CCOP(=S)(Oc1ccc([N+](=O)[O-])cc1)c1ccccc1` (stereo unspecified) as the compound, how does the outcome read?
The outcome was “inactive”.

With `CCC1(c2ccccc2)C(=O)N=C(O)NC1=O` (stereo unspecified) as the compound, how does the outcome read?
The outcome was “inactive”.

For `O=S1(=O)OCC2C(CO1)C1(Cl)C(Cl)=C(Cl)C2(Cl)C1(Cl)Cl` (stereo unspecified), which outcome is on record?
The outcome was “inactive”.

`O=C(CBr)OCc1ccccc1` was tested. Which outcome did it give?
Its outcome is “inactive”.

With `ClC(Cl)(Cl)c1ccccc1` as the compound, how does the outcome read?
The outcome was “inactive”.

How did the outcome turn out when `c1cc2c3c(cccc3c1)CC2` was run?
Its outcome is “inactive”.

With `c1nc[nH]n1` as the compound, how does the outcome read?
Its outcome is “inactive”.
